GPR151 ag: activators of human GPR151, primary screen, cell-based, PathHunter beta-arrestin, luminescence; activation, % at 11.2 µM; 1% of 650,000 active; AID 1508602, 2020; PathHunter beta-arrestin GPR151 cells; G-protein coupled receptor 151 (Homo sapiens), Q8TDV0; in the data active = activation above about 4.9%;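 also: 0% = median of compound wells and 100% = cells with positive control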
FBW7 activator: FBW7 E3 ligase activators, primary screen, biochemical, AlphaScreen, human; F-box/WD repeat-containing protein 7 (Homo sapiens), Q969H0; AlphaScreen FBW7–phospho-cyclin E peptide binding, activator screen; normalized activity (activation), % at 26.1 µM; 0.13% of 650,000 active; AID 1259310, 2017; in the data active = normalized activity above about 1.9%;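 also: purified mutant Fbw7 with reduced substrate affinity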
TEAD-YAP block: TEAD-YAP interaction inhibition, primary screen, TEAD-YAP interaction inhibitor project, luminescence, HEK-TIYL cells | TEAD-Gal4/YAP UAS-luciferase luminescence | inhibition, % at 9.12 µM | 1.4% of 640,000 active | AID 1259422, 2018; in the data active = inhibition above about 32%;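 also: 0% = median of test compound wells and 100% = reference inhibitor wells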
MITF primary: MITF inhibitors, primary screen, biochemical, AlphaScreen, human; Microphthalmia-associated transcription factor (Homo sapiens), O75030; AlphaScreen MITF homodimerization, bead proximity signal; inhibition, % at 2.6 µM; 0.91% of 650,000 active; AID 1259374, 2018; in the data active = inhibition above about 50%;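 also: 0% = vehicle wells with protein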
Target sequence (O75030 whole entry, looked up): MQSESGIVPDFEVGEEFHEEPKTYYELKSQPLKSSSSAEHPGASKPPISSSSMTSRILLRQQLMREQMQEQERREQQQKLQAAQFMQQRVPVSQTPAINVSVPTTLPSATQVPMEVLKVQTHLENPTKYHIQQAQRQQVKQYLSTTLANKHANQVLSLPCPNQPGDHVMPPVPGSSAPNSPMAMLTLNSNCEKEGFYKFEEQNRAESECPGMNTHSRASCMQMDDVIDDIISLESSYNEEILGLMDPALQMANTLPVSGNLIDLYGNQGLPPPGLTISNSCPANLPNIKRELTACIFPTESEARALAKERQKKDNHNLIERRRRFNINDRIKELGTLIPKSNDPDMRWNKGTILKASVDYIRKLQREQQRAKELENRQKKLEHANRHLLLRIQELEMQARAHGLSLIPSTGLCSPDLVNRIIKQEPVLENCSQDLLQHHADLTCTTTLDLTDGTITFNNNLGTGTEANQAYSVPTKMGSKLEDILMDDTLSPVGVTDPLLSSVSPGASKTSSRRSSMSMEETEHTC
* marks the source's active call; other numbers are inactive results. Hits are enriched below; roughly 3.5% of the tested compounds scored in any of these assays.

What do the screens show for `Cc1cccc(C)c1OCC(=O)N/N=C/c1ccccc1F`?
GPR151 ag: 0; FBW7 activator: 0; TEAD-YAP block: 37*; MITF primary: 10

Results for COc1ccccc1Nc1c2c(nc3ccccc13)CCC2 ?
GPR151 ag: 0; FBW7 activator: -1; TEAD-YAP block: 54*; MITF primary: 4

What do the screens show for `CC(C)(C)C1CCc2c(sc(NC(=O)c3ccccc3F)c2C(=O)O)C1` (stereo unspecified)?
GPR151 ag: -1; FBW7 activator: 1; TEAD-YAP block: 43*; MITF primary: 8

Results for Cc1ccccc1C1CC(=O)Nc2ccc3ccccc3c21 (stereo unspecified) ?
GPR151 ag: -2; FBW7 activator: 0; TEAD-YAP block: 38*; MITF primary: 1

What do the screens show for `CCN(CC)c1ccc(C(=O)c2ccc(N(CC)CC)cc2)cc1`?
GPR151 ag: 2; FBW7 activator: 0; TEAD-YAP block: 34*; MITF primary: 1

Results for Nc1cccc(-c2nc3cc(S(=O)(=O)c4ccc5oc(-c6cccc(N)c6)nc5c4)ccc3o2)c1 ?
GPR151 ag: 2; FBW7 activator: 0; TEAD-YAP block: 6; MITF primary: 9

How did O=C1c2ccccc2C(=O)N1Nc1ccc(N2CCOCC2)cc1 do in these assays?
GPR151 ag: 0; FBW7 activator: 0; TEAD-YAP block: -6; MITF primary: -1

What do the screens show for `Cc1cccc(C(=O)Nc2sc3c(c2C(=O)N2CCN(Cc4ccccc4)CC2)CCCCC3)c1`?
GPR151 ag: 1; FBW7 activator: 0; TEAD-YAP block: 7; MITF primary: 11

What do the screens show for `COc1cccc(-c2cc(=O)c3ccccc3o2)c1N`?
GPR151 ag: -2; FBW7 activator: 0; TEAD-YAP block: -53; MITF primary: -11

What do the screens show for `Cc1csc(NC(=O)CCc2c(C)nc3cc(-c4ccccc4)nn3c2C)n1`?
GPR151 ag: 0; FBW7 activator: 1; TEAD-YAP block: 38*; MITF primary: 1

How did CNC(=O)c1cc(F)ccc1Nc1cc(Nc2ccc(N3CCCC3=O)cc2)ncc1C(F)(F)F do in these assays?
GPR151 ag: 1; FBW7 activator: 0; TEAD-YAP block: 32; MITF primary: -7

What do the screens show for `COc1ccc(N2C(=O)/C(=C\C=C\c3ccco3)C(=O)NC2=S)cc1`?
GPR151 ag: -1; FBW7 activator: 0; TEAD-YAP block: -1; MITF primary: 77*

Results for COc1ccc(Cl)cc1C(=O)Nc1nc2ccccc2[nH]1 ?
GPR151 ag: -10; FBW7 activator: 0; TEAD-YAP block: 66*; MITF primary: 0

Results for CCc1ccccc1N(CC(=O)N1CCCCC1)S(C)(=O)=O ?
GPR151 ag: -1; FBW7 activator: 0; TEAD-YAP block: -4; MITF primary: 5

How did CCC(Sc1nc2n[nH]c(C)c2c(=N)n1-c1cccc(Cl)c1)C(=O)N1CCCC1 (stereo unspecified) do in these assays?
GPR151 ag: 1; FBW7 activator: 0; TEAD-YAP block: 49*; MITF primary: 27

What do the screens show for `COc1ccc2cc(CN(Cc3ccccc3)C(=O)c3ccncc3)c(=O)[nH]c2c1`?
GPR151 ag: 1; FBW7 activator: 0; TEAD-YAP block: 51*; MITF primary: -7

What do the screens show for `O=C1Nc2ccccc2/C1=C/C=C/c1ccco1`?
GPR151 ag: 1; FBW7 activator: 0; TEAD-YAP block: -66; MITF primary: 8

How did CC(=O)NC(c1ccc(C)cc1)c1ccc2cccnc2c1O (stereo unspecified) do in these assays?
GPR151 ag: -1; FBW7 activator: -2; TEAD-YAP block: 85*; MITF primary: 51*

How did CCOC(=O)c1[nH]c2c(c1C)C(=O)CC(c1ccc(OC)c(OC)c1)C2 (stereo unspecified) do in these assays?
GPR151 ag: 0; FBW7 activator: 0; TEAD-YAP block: 3; MITF primary: 7

How did CCc1ccc(-c2nc(CSCC(=O)N3CCN(CC)CC3)c(C)o2)cc1 do in these assays?
GPR151 ag: 0; FBW7 activator: 0; TEAD-YAP block: 37*; MITF primary: -7

How did CCC(CO)Nc1ccc2ncc(-c3cccc(Br)c3)n2n1 (stereo unspecified) do in these assays?
GPR151 ag: 0; FBW7 activator: 0; TEAD-YAP block: 1; MITF primary: -5

What do the screens show for `O=C1c2ccc([N+](=O)[O-])cc2C(=O)N1CNc1cccc(F)c1`?
GPR151 ag: -1; FBW7 activator: 0; TEAD-YAP block: 6; MITF primary: 7

How did CCC(C)NC(=O)CSc1nc(NCCc2ccc(OC)c(OC)c2)c2ccccc2n1 (stereo unspecified) do in these assays?
GPR151 ag: -1; FBW7 activator: 0; TEAD-YAP block: -2; MITF primary: -5

How did CC(Oc1ccc([N+](=O)[O-])cc1)C(=O)NCc1ccncc1 (stereo unspecified) do in these assays?
GPR151 ag: 0; FBW7 activator: 0; TEAD-YAP block: 2; MITF primary: 28

How did O=C(COC(=O)c1ccccc1F)c1ccc(Br)cc1 do in these assays?
GPR151 ag: 0; FBW7 activator: 0; TEAD-YAP block: 9; MITF primary: 2

How did CC(=O)c1ccc(NC(=O)COc2cc(C)ccc2C(C)C)cc1 do in these assays?
GPR151 ag: -1; FBW7 activator: 0; TEAD-YAP block: -20; MITF primary: -6

What do the screens show for `c1ccc(-c2cn3nc(-c4ccccc4)sc3n2)cc1`?
GPR151 ag: -1; FBW7 activator: 0; TEAD-YAP block: 44*; MITF primary: 6

How did O=c1c2cccc3c2c(nn1CCN1CCCCC1)-c1ccccc1-3 do in these assays?
GPR151 ag: 0; FBW7 activator: 0; TEAD-YAP block: 80*; MITF primary: 18

Results for CCN(CC)c1ccc(/C=N/NC(=O)c2ccc(F)cc2)c(O)c1 ?
GPR151 ag: -1; FBW7 activator: 0; TEAD-YAP block: 73*; MITF primary: -5

Results for COc1cc(/C=N/O)ccc1OCc1cccc(C(=O)O)c1 ?
GPR151 ag: -9; FBW7 activator: 0; TEAD-YAP block: 94*; MITF primary: 0

How did Oc1cccc(Nc2nc(-c3ccncc3)cs2)c1 do in these assays?
GPR151 ag: -1; FBW7 activator: 0; TEAD-YAP block: 3; MITF primary: 6

How did CN1CCN(CCOc2cccc([N+](=O)[O-])c2)CC1 do in these assays?
GPR151 ag: 0; FBW7 activator: 0; TEAD-YAP block: 8; MITF primary: 3

How did O=[N+]([O-])c1ccc(/C=C/c2ccc(O)cc2)cc1 do in these assays?
GPR151 ag: -11; FBW7 activator: 0; TEAD-YAP block: 49*; MITF primary: 4

Bioassay records: PubChem, The Scripps Research Institute Molecular Screening Center
